Screening results as filed in PubChem BioAssay.
Tb PFK block: inhibitors of T. brucei phosphofructokinase; Potency, µM (series often up to 57.5 µM), without a hit: at the highest dose activity, negative = inhibition, usual class: inhibitors; 330,000 tested, 0.17% active; O15648; AID 485367; T. brucei PFK, ADP-Glo luminescence;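 also: 0% = uninhibited 1x PFK enzyme wells and -100% = no-enzyme wells; nearly all actives have a fitted effect of over 60% in size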
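Activity is normalized to no-enzyme wells (full inhibition) and 1.25 nM enzyme wells (no inhibition). Reaction: 0.5 mM F6P, 0.1 mM ATP, 45 min RT, ADP-Glo luminescence; concentration-response curves fitted and classed by quality.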
Tb PGK inh: inhibitors of T. brucei phosphoglycerate kinase | AID 602233 | 380,000 tested, 0.043% active | Potency, µM (top dose mostly 57.5 µM), for inactives: top-dose activity change, negative = inhibition, most hits filed as inhibitors | PGK/GAPDH coupled, Kinase-Glo luminescence, 60 min; also: % is scaled to controls: 0 for no effect and ±100 for the full control effect; nearly all actives have a fitted effect of over 60% in size
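Recombinant glycosomal PGK reaction used 1,3-bisphosphoglycerate generated in-well by GAPDH (100nM final) in 100mM TEA pH 7.6, 5mM MgCl2, 0.01% Tween-20. After 60 minutes at room temperature, ATP was read by Kinase-Glo Plus luminescence end-point.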
Rango complex inh: Rango-importin beta binding inhibition; Rango CFP/YFP FRET sensor + importin beta, 45 min; AID 540263; Q14974; 340,000 tested, 0.031% active; Potency, µM (highest dose often 92.2 µM), for inactives: top-dose inhibition of complex formation; calls by dose curve;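 also: 0% = DMSO wells and 100% = buffer wells lacking importin beta; nearly all actives have a fitted effect of over 15% in size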
Target sequence (Q14974 whole entry, looked up): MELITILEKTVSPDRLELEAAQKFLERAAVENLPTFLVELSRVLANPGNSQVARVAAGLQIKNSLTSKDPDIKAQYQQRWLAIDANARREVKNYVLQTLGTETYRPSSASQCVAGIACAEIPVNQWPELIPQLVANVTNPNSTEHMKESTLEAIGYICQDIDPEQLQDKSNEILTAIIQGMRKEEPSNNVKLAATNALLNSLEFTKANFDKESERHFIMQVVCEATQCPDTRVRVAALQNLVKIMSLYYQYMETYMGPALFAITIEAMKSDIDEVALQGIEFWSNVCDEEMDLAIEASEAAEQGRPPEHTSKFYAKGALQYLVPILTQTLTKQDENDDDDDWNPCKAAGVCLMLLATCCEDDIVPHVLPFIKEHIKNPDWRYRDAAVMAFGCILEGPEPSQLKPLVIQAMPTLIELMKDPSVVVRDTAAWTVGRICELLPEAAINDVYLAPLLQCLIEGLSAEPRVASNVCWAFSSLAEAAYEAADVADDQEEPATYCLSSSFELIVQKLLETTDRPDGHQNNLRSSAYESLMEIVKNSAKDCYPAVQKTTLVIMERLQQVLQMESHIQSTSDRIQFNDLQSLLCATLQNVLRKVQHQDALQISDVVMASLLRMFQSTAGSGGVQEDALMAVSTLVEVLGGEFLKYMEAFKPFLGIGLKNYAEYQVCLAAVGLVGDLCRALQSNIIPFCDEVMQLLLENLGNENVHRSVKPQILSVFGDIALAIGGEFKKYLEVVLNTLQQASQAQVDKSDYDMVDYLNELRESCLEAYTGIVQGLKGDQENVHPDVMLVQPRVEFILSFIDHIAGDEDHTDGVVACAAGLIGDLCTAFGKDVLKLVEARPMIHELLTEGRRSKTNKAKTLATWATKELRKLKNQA
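Inhibition scored from the CFP 486 nm/YFP 530 nm FRET ratio 45 min after adding 0.125 microM importin beta to 50 nM Rango biosensor preincubated 5 min with compound (room temperature, PBS with DTT, Tween-20, BSA). No-importin wells as positive control.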
Rango release inh: inhibitors of RanGTP-induced Rango-importin beta complex dissociation. O95149+P62826. Biochemical FRET Rango-importin beta, RanGTP-induced dissociation. Potency, µM (top dose mostly 46.1 µM), for the others: at the top dose activity change, negative = inhibition. 340,000 tested, 0.071% active. AID 540253; calls by dose curve; also: % of control where 0% means no effect; nearly all actives have a fitted effect of over 45% in size
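Rango (0.1 uM)–importin beta (0.25 uM) complex; RanGTP-RCC1 trigger; 45 min RT; CFP/YFP FRET read.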
PKM2 act: increases activity of human pyruvate kinase M2; P14618; Potency, µM (titrated, usually from 57.5 µM), for the others: top-dose activation, most hits filed as activators; AID 1631; 260,000 tested, 0.34% active; purified PKM2, Kinase-Glo ATP luminescence, activation; response scale: 0% is enzyme alone, no compound; also: % is scaled to controls: 0 for no effect and ±100 for the full control effect; nearly all actives have a fitted effect of over 55% in size
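Purified hPK-M2 (>95% pure) converted ADP (0.1 mM final) to ATP with 0.5 mM PEP in 50 mM imidazole pH7.2, KCl, MgCl2, Tween 20, BSA; 1 h at room temperature. ATP detected by Kinase-Glo luminescence.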
ELG1 repair inh: inhibitors of ELG1-dependent DNA repair in HEK293T cells. HEK293T ELG1-luciferase reporter, luminescence, 16 h; DNA damage induced by 5-fluorouridine. Potency, µM (top dose mostly 46.1 µM), without a hit: top-dose activity change, negative = inhibition, usual class: inhibitors. 330,000 tested, 2.3% active; also: % is scaled to controls: 0 for no effect and ±100 for the full control effect; nearly all actives have a fitted effect of over 55% in size
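Overnight (16 hr) co-exposure of 2,000 cells/well to 5-fluorouridine and compound at 37 °C preceded detection. Luciferase was quantified via ONE-Glo luminescence; loss of signal denotes inhibition.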
The depositor's hits bear a star; i = inactive; ? = inconclusive; . = no result shown; [ ] = dose if it differs, or a comment. In the library only some 2.4% were active in any assay of this set; here they are far more common. Unless noted, calls follow the shape of the dose curve; as a rule, active = well fitted curve in the direction sought with a large enough effect; inconclusive = small, poorly fitted or top-dose-only effect, or another doubt; inactive = no such curve, though single readings can be large; an effect the other way counts as inactive or inconclusive. Potency is read from the fitted curve at half-maximal effect.

SMILES	Tb PFK block	Tb PGK inh	Rango complex inh	Rango release inh	PKM2 act	ELG1 repair inh
CC(C)CC1NC(=O)N(CC(=O)N2c3ccccc3NC(=O)C2(C)C)C1=O (stereo not drawn)	-1%	-8%	2%	1%	-8%	-12%
C[C@H](CO)N1C[C@H](C)[C@@H](CN(C)C(=O)c2ccc3c(c2)OCO3)Oc2cc(/C=C/c3ccccc3)ccc2S1(=O)=O	.	-5%	.	.	.	.
Cc1cc(C)n(CCNC(=O)c2cc(COc3ccc4ncccc4c3)on2)n1	5%	6%	1%	-16%	-1%	?
O=C1N=C(N2CCN(c3cccc4ccccc34)CC2)S/C1=C/c1cccs1	-8%	0%	-1%	-13%	0%	8.2µM*
O=C(Nc1ccccc1N1CCOCC1)c1ccccc1NS(=O)(=O)c1ccc(F)cc1	1%	-2%	0%	16%	14%	-6%
Cc1ccccc1NC(=O)c1sc(NC(=O)COc2ccccc2)c(C#N)c1C	8%	-9%	?	-4%	-2%	23µM*
COc1ccc(-c2cc3nc(C)c(CCC(=O)NCc4ccc(F)cc4)c(C)n3n2)c(OC)c1	-2%	i	-3%	5%	3%	26µM*
COc1ccc(N2CCN(c3ncnc4c3cnn4-c3ccc(F)cc3)CC2)cc1	.	i	.	.	.	.
CSc1ccc(-c2nc3ncccn3c2Nc2ccc(C)c(C)c2)cc1	.	5%	.	.	.	.
COc1cc2cc(CN(Cc3cccs3)C(=S)Nc3ccccc3)c(=O)[nH]c2cc1OC	3%	-6%	-1%	2%	2%	8.2µM*
CCOC(=O)Cc1csc(NC(=O)CCc2ccc(S(=O)(=O)N3CCOCC3)cc2)n1	-1%	-9%[11.5 µM]	6%	13%	-4%	12µM*
Cc1cccc(C(=O)NC(=S)Nc2ccc(N3CCOCC3)cc2)c1	3%	6%	-3%	-1%	-5%	-5%
CCOc1ccccc1CNC(=O)CSc1n[nH]c(-c2ccccc2Cl)n1	.	-3%	.	.	.	.
Cc1ccc(NC(=O)C(C)Sc2nnc(C)n2C)cc1 (stereo not drawn)	-17%	-9%	-1%	10%	4%	4%
O=C(CN1CCC(c2nc3ccccc3s2)CC1)N1CCCCC1	-4%	0%	?	-6%	-1%	?
Cc1c(C(=O)NCCC2=CCCCC2)oc2ccc(S(=O)(=O)N3CCOCC3)cc12	3%	-1%	?	-2%	23%	16µM*
COc1ccc(/C=N\NC(=O)c2ccc([N+](=O)[O-])c(C)c2)cc1COc1ccccc1C(N)=O	5%	-4%	0%	-5%	5%	?
COC(=O)c1ccc(C(NC(=O)OCc2ccccc2)/C(F)=C/[C@@H](C)C(=O)NCc2ccc(OC)c(OC)c2)cc1 (stereo partly drawn)	-2%	-2%	0%	-6%	3%	18µM*
CCc1c(C)nc2cc(-c3ccc(OC)c(OC)c3)nn2c1NCC1CC1	8%	22%	7%	7%	0%	15µM*
N#Cc1ccc(NC(=O)COC(=O)C2Cc3ccccc3CN2C(=O)c2ccccc2)cc1 (stereo not drawn)	-2%	-8%	0%	-5%	14%	10µM*
Cn1ccnc1C(=O)c1cc(SCC(=O)NCc2ccccc2)nc2ccccc12	0%	-3%	3%	9%	5%	8.2µM*
CCOC(=O)c1ccc(NS(=O)(=O)c2ccc(Cl)nc2)cc1	-2%	.	.	.	-3%	-15%
CCCOc1ccc(/C=N/Nc2cc(N3CCOCC3)ncn2)c(O)c1	2%	-1%	?	5%	0%	2.9µM*
CC1CCN(S(=O)(=O)c2ccc(C(=O)Nc3ccccc3-c3nc4ccccc4[nH]3)cc2)CC1	7%	-5%	?	16%	-3%	16µM*
O=C1C=C(Nc2ccccc2C(=O)O)c2ccccc2C1=O	0%	-12%	3%	-7%	-21%	26µM*
SMILES	Tb PFK block	Tb PGK inh	Rango complex inh	Rango release inh	PKM2 act	ELG1 repair inh
Cc1ccc(S(=O)(=O)N(C)c2ccc(OCC(=O)Nc3cccc(-n4cnnn4)c3C)cc2)cc1	0%	2%	0%	29%	-1%	23µM*
O=C(O)Cn1cc(/C=C2/NC(=O)N(c3ccc(Cl)cc3)C2=O)c2ccccc21	2%	0%	?	10µM*	-8%	-4%
CCOc1ccc(C(=O)Nc2nnc(SCc3cc(=O)c4cc(C)ccc4[nH]3)s2)cc1	.	-1%	.	.	.	.
CCN(CC)S(=O)(=O)c1cc(NC(=O)C(C)N2CCc3ccccc32)ccc1C (stereo not drawn)	2%	0%	-2%	13%	-4%	?
CCOc1ccccc1Nc1ncnc2c1c(-c1ccccc1)cn2-c1ccc(OC)cc1	.	-9%	.	.	.	.
COc1ccccc1-c1c(C)nn2c(N3CCOCC3)cc(C)nc12	-3%	i	-2%	2%	.	0%
O=S(=O)(NCC1CCCO1)c1ccc(S(=O)(=O)N(Cc2ccc(F)cc2)Cc2ccccn2)cc1 (stereo not drawn)	0%	-14%	-2%	14%	0%	-10%
O=C(Nc1cccc(NC(=O)c2ccc(-c3cccc(Br)c3)o2)c1)c1ccco1	4%	-1%	-7%	-19%	0%	9.2µM*
Cc1cc(C)nc(NS(=O)(=O)c2ccc(NC(=O)c3cccs3)cc2)n1	8%	-7%	-3%	-4%	22%	-16%
CC1CCCC(NC(=O)CN2CCN(S(=O)(=O)c3cccs3)CC2)C1C (stereo not drawn)	-19%	3%	-1%	-1%	.	-8%
CN1CCN(S(=O)(=O)c2ccc3c(c2)OCCO3)CC1	-2%	-7%	-1%	-5%	11%	6%
CN(C)C(=O)CCc1ccc2c3c([nH]c2c1)[C@]1(C)[C@@H](C(=O)N2CCOCC2)C[C@H](CC(=O)NCCC2=CCCCC2)C(=O)N1CC3	-4%	-8%	-1%	7%	.	-2%
CCOC(=O)Cn1nnnc1CN(Cc1ccc(OC)cc1)Cc1cc2cc(C)ccc2[nH]c1=O	-2%	.	0%	4%	1%	18µM*
COc1ccccc1/C=C/c1nc(C#N)c(N2CCN(C)CC2)o1	.	2%	.	.	.	.
Cc1ccc(-n2cc(CN3CCN(C(=O)c4ncn[nH]4)CC3)c(-c3ccc(F)cc3)n2)cc1	-4%	-8%	3%	15%	-12%	21µM*
CCN(CC)c1ccc(/C=C2\SC(=O)N(C(C)C)C2=O)o1	-19%	i	?	?	13µM*	?
CCOc1ccccc1NC(=O)c1oc2ccccc2c1NC(=O)C1CCCO1 (stereo not drawn)	-2%	-4%	-2%	10%	-10%	7.3µM*
Clc1cccc(Nc2nc(-c3ccncc3)nc3ccccc23)c1	-22%	-1%	0%	-3%	-1%	2.6µM*
